# Source: PubChem BioAssay AID588405 (Sanford-Burnham Center for Chemical Genomics, 2011)
# The whole screen tested about 360,000 compounds, of which about 6,200 (1.7%) were called active. Shown is part of a subset that was picked to be rich in actives. Unmarked numbers belong to inactive results.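 The calls were made as follows: active = inhibition of at least 50% at 20 µM; inactive = the rest.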
# Test: Peg3 promoter-driven luciferase inhibitors, primary screen, cell-based, HeLa, luciferase luminescence (AID 588405)
# Details: HeLa PEG-Prom luciferase reporter, overnight, at 20 µM, hits give high values
row,SMILES,inhibition
1,Cc1cccc2sc(N(CCCN(C)C)C(=O)CCS(=O)(=O)c3ccccc3)nc12,100% (active)
2,Cc1nn(-c2ccccc2)c(Cl)c1/C=N/NC(=O)c1nn(C)cc1[N+](=O)[O-],-116%
3,CC(=O)c1ccc(Nc2nc(C(N)c3ccccc3)cs2)cc1 (stereo not given),-58.5%
4,CCCNC(=O)C1(C)CCCN(Cc2cccc(C(F)(F)F)c2)C1 (stereo not given),2.53%
5,Clc1cccc(-c2nc(NCC3CCCO3)c3ccccc3n2)c1 (stereo not given),17.2%
6,NCCCC[C@@H]1NC(=O)[C@H](CCC(=O)O)NC(=O)c2cc([N+](=O)[O-])cc(I)c2NCC[C@@H](C(N)=O)NC1=O,4.12%
7,CCOC(=O)C1(Cc2ccccc2C)CCCN(C(=O)c2ccc(COC)o2)C1 (stereo not given),-235%
8,O=C(Nc1ccc(N2CCOCC2)cc1)c1cccc2c(-c3ccc(F)c(F)c3)coc12,-8.12%
9,Cc1cc(Br)cn2c(Cc3cccc(F)c3)c(-c3cccc(Br)c3)nc12,33.6%
10,COc1cccc(CNc2nc(NCc3ccccc3OC)nc3ccsc23)c1,30.7%
11,N#Cc1ccc(-c2ccc3nccn3c2)cc1,-24.7%
12,COc1ccc(NC(=O)c2sc3nc(C)nc(N4CCN(c5ccccn5)CC4)c3c2C)c(OC)c1,30.7%
13,CCOC(=O)/C=c1\s/c(=C\c2ccc(C#N)cc2)c(=O)n1CC(=O)Nc1cccc(C)c1C,57.2% (active)
14,OC(c1ccc(Cl)c(F)c1)c1ncc(-c2ccccc2Cl)[nH]1 (stereo not given),17.5%
15,Cc1ccc(C)c(N2CCN(C(=O)CCCn3c(=O)c4cccn4c4cccnc43)CC2)c1,34.6%
16,C=CCn1c2c(c3ccccc31)CCC2,2.5%
17,COc1cccc2c1C(=O)c1c(O)c3c(c(O)c1C2=O)CC(O)(C(C)=NNC(=O)c1ccc(Cl)c(Cl)c1)CC3OC1CC(N)C(O)C(C)O1 (stereo not given),98.3% (active)
18,Cc1ccc(-c2ccc(/C=C(\C#N)C(N)=S)o2)c([N+](=O)[O-])c1,-30.5%
19,CCCNC(=S)N1CCC(NC(=O)C23CC4CC(CC(C4)C2)C3)CC1,8.28%
20,Cc1ccc2nc(-c3ccccc3)c(CC3CCCCC3)n2c1,-146%
21,COC(=O)c1ccc2nc(-c3ccc(Cl)cc3)c(Cc3cccc(F)c3)n2c1,-38.1%
22,OCCc1ccc(NCCc2ccco2)cc1,-123%
23,O=c1c2c3c(sc2n(CCN2CCCC2)c(=O)n1Cc1ccccc1)CCCCC3,-15%

row,SMILES,inhibition
1,CCC(=O)N1CCC(C)(C(=O)Nc2cc(OC)c(OC)c(OC)c2)C1 (stereo not given),-5.88%
2,O=C(CCCCCn1c(=S)[nH]c2cc3c(cc2c1=O)OCO3)N1CCN(c2ccc(F)cc2)CC1,-0.75%
3,C=C(C)C(=O)O[C@H]1C/C(C)=C\C(=O)/C=C(\C)[C@H](O)[C@@H]2OC(=O)C(=C)[C@@H]21,94.4% (active)
4,CCN(CC)CCC(c1ccc2c(c1)OCO2)c1c(OC)cc(OC)c2c(-c3ccccc3)cc(=O)oc12 (stereo not given),56.4% (active)
5,CCOc1ccc2nc(NC(=O)c3cc([N+](=O)[O-])ccc3N3CCOCC3)sc2c1,61.8% (active)
6,COc1ccc(OC)c(NC(=O)CN(C)CCOc2ccc(Br)cc2)c1,7.53%
7,COc1ccc(-c2cc(-c3ccc(N)cc3)nc(N)c2C#N)cc1OC,28.4%
8,Cn1c(CCC(=O)Nc2ccccc2F)nnc1SCC(=O)Nc1ccccc1Cl,3.9%
9,NC(c1ccccc1)c1csc(NC(=O)Nc2cccc(C(F)(F)F)c2)n1 (stereo not given),113% (active)
10,COc1ccc2c(CN3CCN(S(=O)(=O)c4cccs4)CC3)cc(=O)oc2c1,0.03%
11,CC(C)Nc1nc(NCCOc2ccccc2Cl)c2sccc2n1,34.3%
12,CSCC[C@H](NC(=O)CCCn1nnc2ccccc2c1=O)C(=O)O,4.76%
13,Cc1ccc(-n2c(-c3ccc(Cl)cc3)n[nH]c2=S)cc1,17.7%
14,CCOC(=O)[C@H]1Nc2ccc(Cl)cc2[C@@H]2[C@H]1C1CC(c3ccccc31)N2C(=O)OCc1ccccc1 (stereo not given in full),26.4%
15,CCN(CC)CCCNC(=S)N(CCO)Cc1cc2cc3c(cc2[nH]c1=O)OCO3,5.64%
16,CN(C)C(=O)c1cccc(-c2cnc3c(NC=O)cc(-c4ccc(F)cc4)cn23)c1,35.5%
17,COc1ccc2c3c1O[C@H]1C[C@@H](O)C=C[C@@]31CCN(C)C2,-14.7%
18,C[C@H](NC(=O)CC[C@H]1O[C@@H](n2ccc(=O)[nH]c2=O)[C@H](O)[C@@H]1O)c1cccc2ccccc12,6.63%
19,FC(F)(F)c1ccccc1Cc1c(-c2ccccc2)nc2c3ccccc3ccn12,-34.1%
20,O=C(NCCN1CCOCC1)/C(=C/c1ccc(F)cc1)NC(=O)c1ccccc1,-17.8%
21,O=C(/C=C/[C@H]1O[C@@H](n2ccc(=O)[nH]c2=O)[C@H](O)[C@@H]1O)NCc1ccccn1,12.5%
22,CN(Cc1ccccc1F)C(=O)C(Cc1ccccc1)NC(=O)c1ccccc1 (stereo not given),53.2% (active)
23,COc1cc(SC)ccc1C(=O)Nc1nc(C)cs1,99.9% (active)

row,SMILES,inhibition
1,CNc1cnc(-c2cc(OC)c(OC)c(OC)c2)cn1,-13.3%
2,CC(C)OC(=O)c1ccc(NCc2cc(O)ccc2O)cc1Cl,64% (active)
3,O=S(=O)(c1ccccc1)N1CCC(c2ccccc2)CC1,6.2%
4,COc1ccc(OC)c(Cc2nnc(CCC(=O)NC3CCCC3)o2)c1,-30.2%
5,O=S1(=O)CC(N2CCN(CCO)CC2)CN1C1CCCC1 (stereo not given),-8.51%
6,COc1ccccc1Nc1ncnc2c1oc1ccccc12,-388%
7,CCOC(=O)C1=C(CN2CCc3ccccc32)NC(=O)NC1c1cccc([N+](=O)[O-])c1 (stereo not given),43.4%
8,Cc1ccc(CN2CC(N3CCC(Cc4ccccc4)CC3)CS2(=O)=O)cc1 (stereo not given),15.9%
9,CC1(C(=O)NS(=O)(=O)c2ccc(Cl)cc2)CCN1C(=O)CC1CCCC1 (stereo not given),8.85%
10,COc1ccccc1OCC(=O)OCn1c(SC)nnc(C)c1=O,14.2%
11,O=C(/C=C/[C@H]1O[C@@H](n2cnc3c(NC(=O)c4ccccc4)ncnc32)[C@H](O)[C@@H]1O)NCc1ccccc1,-2.88%
12,CCCNC(=O)c1cc(C2CCCN(C(=O)c3ccc4c(c3)CCO4)C2)on1 (stereo not given),11%
13,CC(=O)N1CCN(Cc2cc(=O)oc3cc(C)ccc23)CC1,-2.53%
14,CCCC(O)(c1ccc(OC)cc1)C(CN(C)C)c1ccccc1 (stereo not given),7.67%
15,NC(=O)C1CCN(C(=O)c2ccc(-c3ccccc3)cc2)CC1,5.02%
16,COc1ccc(C(=O)/C=C/Nc2ccccn2)cc1,63% (active)
17,COc1cc(/C=C2/C(=O)ON=C2C)ccc1OCc1ccccc1F,66.5% (active)
18,CC1(C(=O)NS(=O)(=O)c2cccc(F)c2)CCN1C(=O)Cc1ccc(Cl)cc1Cl (stereo not given),-4.9%
19,COc1ccc([N+](=O)[O-])cc1NCC(=O)c1ccc(C)cc1,-17.2%
20,CN(C)CCCOc1ccc(-c2ccc3nccn3c2)cn1,-2.16%
21,CCCCNC(=O)C(C)N(CCN(C)C)C(=O)CCCN1C(=O)NC(c2ccc(Cl)cc2)C(C(=O)OCc2ccccc2)=C1C (stereo not given),92.9% (active)
22,CCN1CCC(O)(/C=C/c2ccc(C)cc2)C(C(=O)/C=C/c2ccc(C)cc2)C1 (stereo not given),97.7% (active)
23,CS(=O)(=O)N1CCC(C(=O)N2CCN(c3ccccc3)CC2)CC1,8.23%

row,SMILES,inhibition
1,O=C(NCC1CCN(Cc2ccccc2Cl)CC1)Nc1cccc(Cl)c1,27.8%
2,Cc1cc(Cl)nc(NC(=O)Nc2cccc(Cl)c2)n1,-174%
3,OC(c1ccc(F)cc1)c1ncc(-c2cccc(C(F)(F)F)c2)[nH]1 (stereo not given),25.3%
4,CCOC(=O)C1=CC[C@@H](c2ccccc2)N(S(=O)(=O)c2ccc(C)cc2)[C@H]1c1ccc(CC)cc1,13%
5,COc1ccc(-c2ccc(C(=O)NCCN3CCOCC3)c3occc23)c(C)c1,-2.5%
6,COc1ccc(C)cc1NC(=O)c1[nH]c(C)c(C(C)=O)c1C,4.55%
7,COc1ccc(C2CC(c3ccccc3)=NN2C(=O)CSc2nccc(=O)[nH]2)cc1 (stereo not given),-109%
8,CCOC(=O)C1(CCOc2ccccc2)CCN(Cc2ccc(C#CCCO)cc2)CC1,15.7%
9,CC1(C(=O)NCc2ccc3c(c2)OCO3)CCN1CCc1ccccc1 (stereo not given),-5.32%
10,O=C(COC(=O)CNC(=O)c1ccco1)Nc1ccc(F)cc1,8.45%
11,CC1(C(=O)NS(=O)(=O)c2cccc(F)c2)CCN1C(=O)Cc1cc(F)ccc1F (stereo not given),7.15%
12,CCOc1cc(NS(=O)(=O)c2ccc(OC)cc2)c(OCC)cc1NC(C)=O,11.6%
13,Cc1cc(Br)ccc1NC(=O)c1cnc(N2CCN(c3ccccn3)CC2)c2ccccc12,64.2% (active)
14,CCOC(=O)c1c(C)[nH]c(C)c1S(=O)(=O)NCCCc1ccco1,-7.04%
15,CCn1c(=S)[nH]c2sc3c(c2c1=O)CCCCC3,-19.3%
16,CC(C)Oc1c(Br)cc(Br)cc1/C=N/NC(N)=S,48.7%
17,CC1(C(=O)NS(=O)(=O)c2ccccc2)CCN1C(=O)Cc1ccc(-c2ccccc2)cc1 (stereo not given),-4.22%
18,CCc1nc2ccc(C(=O)NCc3ccc(OC)cc3)cn2c1N(CC)Cc1cccc(Br)c1,19.4%
19,O=C1C=CC(=O)N1c1ccc(N2CCCCC2)cc1,108% (active)
20,Cc1ccc(S(=O)(=O)NCC(=O)NNC(=O)c2ccc(Br)cc2)cc1C,4.68%
21,O=C1N=C(N2CCc3ccccc3C2)S/C1=C\c1ccc(O)cc1,-5.21%
